USP30 inh – inhibitors of human USP30 deubiquitinase; Ubiquitin carboxyl-terminal hydrolase 30 (Homo sapiens), Q70CQ3; purified USP30, Ub-rhodamine cleavage fluorescence; inhibition, % at 25 µM; 47,000 tested, 5.3% active; AID 1645860, 2021
USP28 inh – inhibitors of human USP28 deubiquitinase; purified USP28, Ub-rhodamine cleavage fluorescence, 30 min; inhibition, % at 25 µM; 47,000 tested, 3% active
USP17 inh – inhibitors of human USP17 deubiquitinase. 47,000 tested, 6.5% active. inhibition, % at 50 µM. Ubiquitin carboxyl-terminal hydrolase 17-like protein 5 (Homo sapiens), A8MUK1. purified USP17, Ub-rhodamine cleavage fluorescence, 3 h
Target sequence (A8MUK1 whole entry, looked up): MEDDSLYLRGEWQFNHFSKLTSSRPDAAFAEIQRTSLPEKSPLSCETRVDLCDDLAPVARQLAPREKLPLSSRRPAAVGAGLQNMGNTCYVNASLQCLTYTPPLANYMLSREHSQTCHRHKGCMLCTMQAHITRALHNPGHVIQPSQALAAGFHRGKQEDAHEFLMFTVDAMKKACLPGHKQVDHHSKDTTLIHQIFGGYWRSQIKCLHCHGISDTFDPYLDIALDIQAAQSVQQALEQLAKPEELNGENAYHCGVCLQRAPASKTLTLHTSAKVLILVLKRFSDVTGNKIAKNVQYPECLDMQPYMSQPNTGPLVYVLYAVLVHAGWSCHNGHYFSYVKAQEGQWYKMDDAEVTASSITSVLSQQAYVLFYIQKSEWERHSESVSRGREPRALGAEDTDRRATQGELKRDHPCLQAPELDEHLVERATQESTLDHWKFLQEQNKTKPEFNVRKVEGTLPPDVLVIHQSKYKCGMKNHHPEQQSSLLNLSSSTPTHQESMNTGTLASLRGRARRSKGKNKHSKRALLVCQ
Numbers stand for hits; n = inactive; x = no result given. Hits are enriched below; roughly 11% of the tested compounds scored in any of these assays. Cut-off read from the data, not from the text of the source: active = inhibition above about 30%; inactive = the rest.

SMILES	USP30 inh	USP28 inh	USP17 inh
O=C(Cn1cncc(-c2nc(-c3ccccc3)cs2)c1=O)N1CCCC1	n	n	n
Cn1nc(C(=O)N2CCOCC2)c2c1CCN(C(=O)CCC(=O)NCc1ccccc1)C2	n	n	n
O=C(Nc1cccc(-c2noc(C3CC3)n2)c1)C1CC(=O)N(c2ccccc2)C1 (stereo unspecified)	n	n	40
Cc1ccccc1OCCCn1c(CN(C)C(=O)c2ccco2)nc2ccccc21	n	n	30.5
Cc1ccc2[nH]c(=O)c(CN(CC3COCCO3)S(=O)(=O)c3ccc(F)cc3)cc2c1 (stereo unspecified)	n	n	76
Cc1ccc(CNC(=O)CN2CCC3(CCC2=O)NC(=O)c2ccccc2O3)cc1 (stereo unspecified)	n	n	n
CCc1ccc(CNC(=O)CN2C(=O)CSc3cccn3-c3ccccc32)cc1	n	n	n
Cc1ccccc1NC(=O)c1cc(S(=O)(=O)N2CCCCCC2)ccc1Cl	63	n	x
Cc1nc(N2CCOCC2)cc(N2CCN(C(=O)c3cccs3)CC2)n1	n	n	n
Cc1ccc(CN2CC[C@H]3COC(=O)N(C)[C@@H]3C2)cc1	n	n	n
COc1ccc(NC(=O)CSc2n[nH]c(C(C)C)n2)c(OC)c1	n	n	n
O=C(c1ccc(Cl)cc1)c1c[nH]cc1-c1c(F)cccc1Cl	54	n	32
CCc1ccc(NC(=O)c2sc3ncnc(N4CCN(C)CC4)c3c2C)cc1	n	35	n
O=C(Cn1c(=O)n(CC(=O)NC2CCCC2)c(=O)c2ccccc21)Nc1ccc(F)cc1	70	42	67
O=C(c1cc(C2CC2)[nH]n1)N1CCC(Cc2ccccc2)CC1	32.5	n	n
CN(C)C(=O)[C@@]12CCC3(CCN(C(=O)c4cccnc4)CC3)[C@@H]1CN(S(C)(=O)=O)C2	n	n	x
O=C(Nc1ccc(S(=O)(=O)N2CCCC2)cc1)c1ccccc1C(F)(F)F	n	n	n
Cc1nc(N2CCCC2)ncc1C(=O)Nc1ccc(Cl)cc1	n	n	45
Cc1ccc(S(=O)(=O)c2cnc3ccccc3c2N2CCCCCC2)cc1	n	n	n
N#Cc1ccc(C(=O)Nc2cc(-c3ccccn3)no2)cc1	n	n	x
O=C(c1cnccn1)N1CCCC(c2ncc(Cc3cccc(F)c3)o2)C1 (stereo unspecified)	n	n	n
O=c1c(S(=O)(=O)c2cc(F)cc(F)c2)c[nH]c2cc(Cl)ccc12	n	n	52
COc1ccc(CN(Cc2ccccc2)S(=O)(=O)c2ccc(-n3cnnn3)c(C)c2)cc1	n	n	n
COc1cccc(-n2c(=O)c3cc(OC)c(OC)cc3n(CC(=O)Nc3cc(C)[nH]n3)c2=O)c1	n	n	n
COC(=O)COc1ccc(/C=N/NC(=O)c2ccc(CN3CCc4ccccc4C3)cc2)cc1	53.6	n	n
SMILES	USP30 inh	USP28 inh	USP17 inh
O=C(c1nc(-c2cccc3[nH]ccc23)no1)N1CCCCC1	n	n	n
O=C(NC1CCOCC1)N1CC[C@@H]2CN(C(=O)c3ccccc3)[C@@H]2C1	n	n	n
N#Cc1cccc(C(=O)NCc2cnn3ccccc23)c1	n	n	n
CC(C)(C)c1ccc(C(=O)Nc2ccc(O)c(-c3nc4cnccc4o3)c2)cc1	n	n	n
O=C(Cn1c(=O)n(CCCC(=O)NC2CCCC2)c(=O)c2cc(Cl)ccc21)Nc1cccc(F)c1	37.4	n	n
O=C(Nc1cc(F)c2nc(N3CCOCC3)ccc2c1)c1ccc(Br)o1	n	n	85
O=C(Cn1cnc(-c2noc(-c3ccc(F)cc3)n2)c1)Nc1ccccc1F	n	n	n
Cc1ncc(C(=O)N2CCOC(c3ccc(Nc4ccc(F)cn4)cn3)C2)c(C)n1 (stereo unspecified)	n	n	n
Cc1cc(=O)[nH]c(C2CN(C(=O)c3ccc4ncccc4c3)CCO2)n1 (stereo unspecified)	n	n	n
CC1CCN(c2ccc3nnc(CCC(=O)NC4CCCC4)n3n2)CC1	n	n	n
CCn1nnc2c(N3CCC(Cc4ccccc4)CC3)ncnc21	n	n	n
COc1ccc(NC(=O)Cn2c(=O)n(CCC(=O)NCc3ccccc3)c(=O)c3sccc32)cc1Cl	n	n	47
Cc1ccc(S(=O)(=O)N(Cc2cc3ccc(C)cc3[nH]c2=O)CC2CCCO2)cc1 (stereo unspecified)	n	n	n
CCc1ccc(OCc2nnc(SCC(=O)Nc3ccccc3OC)n2Cc2ccccc2)cc1	49	n	52
CC(C)(C)c1ccc(Cn2nnc3c(=O)[nH]c(C4CCN(S(=O)(=O)c5ccc(S(=O)(=O)NC6CCCC6)cc5)CC4)nc32)cc1	n	n	n
O=C(CNc1nc(Nc2ccccc2F)nc(Nc2ccccc2F)n1)Nc1ccccc1	81	49	n
COc1ccccc1NS(=O)(=O)c1ccc(NC(=O)c2cc3c(C)nn(-c4ccccc4)c3s2)cc1	n	n	n
COc1ccc(CNc2nc3c(c(=O)n2C)CN(C(=O)Nc2cccc(C#N)c2)CC3)cc1	n	n	n
CC(C)(C)C1C/C(=C\c2cccc(O)c2)c2nc3ccccc3c(C(=O)O)c2C1 (stereo unspecified)	n	n	n
Cc1cccc(Cl)c1NC(=O)Nc1ccc(NC(=O)c2ccccc2O)cc1	n	n	53
COc1cccc(-c2nc(C(N)=O)c3[nH]c(=O)n(-c4ccc5c(c4)OCO5)c3n2)c1O	n	n	n
O=C(CCCCn1c(=O)c2ccccc2n(CC(=O)Nc2ccc(F)c(Cl)c2)c1=O)NCc1ccco1	n	n	70
O=C1C=CC(=O)[C@@]23O[C@@]12C1(Oc2cccc4cccc(c24)O1)[C@@H]1O[C@@H]1[C@@H]3O	n	n	n
COc1ccc(N2CCN(c3ncnc4sc(C(=O)Nc5ccc(Oc6ccccc6)cc5)c(C)c34)CC2)cc1	n	n	n
COc1cccc(CN2Cc3ccccc3OC3(CCC(CO)CC3)C2)c1F (stereo unspecified)	n	n	n
SMILES	USP30 inh	USP28 inh	USP17 inh
Cc1c(Cl)cccc1NC(=O)c1ccc(CN2CCc3ccccc3C2)cc1	n	n	n
CNc1cc(C2CCCN(C(=O)c3noc4c3CCCC4)C2)ccn1 (stereo unspecified)	n	n	n
Cc1cccc(C)c1NC(=O)C1(NC(=O)c2ccc(Br)cc2)CCCCC1	n	n	35
Cn1cc(S(=O)(=O)N(C2CC2)C2CCc3ccccc32)cc1C(N)=O (stereo unspecified)	n	n	n
COc1cc(OC)nc(C(=O)N2CCN(Cc3ccccc3)CC2)n1	n	n	n
CCOc1ccc(NC(=O)c2cc(-c3ccccc3)c(N3CCOCC3)s2)cc1	n	n	53.3
CCN1CCN(C(=O)c2cc(-c3ccccc3)cn2C)CC1	n	n	n
CC12CCc3occc3C1CCC13CC(CCC12)C(O)(CO)C3 (stereo unspecified)	n	n	n
C=C(NC(=O)C(=C)NC(=O)C(=C)NC(=O)C(=C)NC(=O)c1ccc2c(n1)-c1coc(n1)C(=C)NC(=O)C(=C)NC(=O)c1csc(n1)C(C)NC(=O)c1csc(n1)CNC(=O)c1coc(n1)C(CSC)NC(=O)C(C(C)O)NC(=O)c1csc-2n1)C(=O)O (stereo unspecified)	n	n	n
O=C(CN1CCCC1c1ccc2c(c1)OCCCO2)NCCc1ccccc1 (stereo unspecified)	n	n	n
Cc1ccc(CNC(=O)c2cc3occc3c(Nc3ccccc3)n2)cc1	n	n	49
c1ccc(CSc2ccc3nnc(-c4ccccn4)n3n2)cc1	36	34	n
CC[C@@H]1CC23OC(=O)C(=C2O)OC(=O)[C@]2(C)[C@H](CCCC[C@]3(C)C=C1C(=O)O)C(C)=C[C@@H]1C(O[C@@H]3O[C@H](C)[C@@H](OC(=O)c4c(C)cccc4OC)[C@H](O[C@H]4C[C@H](O)[C@H](OC)[C@@H](C)O4)[C@H]3O)[C@@H](O)CC[C@H]12 (stereo partly specified)	n	n	n
COc1cccc(NC(=O)N2CCC3(C2)Nc2cccnc2NC3=NC(C)(C)C)c1 (stereo unspecified)	n	n	n
CC(=O)c1ccccc1OC(=O)C1CC(=O)N(c2ccc(Cl)cc2)C1 (stereo unspecified)	n	n	n
CC(C(=O)Nc1cccc(F)c1)C1CCN(C(=O)Nc2ccc(F)cc2)CC1 (stereo unspecified)	n	n	n
